Experimental data from PubChem BioAssay AID1159580 (chemical genetic matrix, 2015).
Hit rate of the full screen: of about 5,500 compounds, about 2,000 (36%) were called active. Inconclusive results (about 18%) are left out. The list shows a part of the results. A number with no mark means an inactive call. Cut-off read from the data, not from the text of the source: active = normalized growth mostly below about 0.91 (no sharp cut-off); inconclusive = no clear call, values can overlap the other calls; inactive = mostly above about 0.92.

Assay: chemical genetic growth profiling, strain panel (AID 1159580);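 note: tested at 20 µM; growth read once vehicle control cultures reached saturation at 30 °C; 1 = growth at the plate median or of vehicle wells; lower values mean less growth of the strain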
Conditions: growth OD

Compound: C=C1C(=O)O[C@@H]2C[C@@]3(C)CCC[C@H](C)C3=C[C@H]12
- normalized growth (S. cerevisiae deletion strains, locus YJR043C, strain POL32, active compounds read low): 0.88
- normalized growth (S. cerevisiae deletion strains, locus YJR066W, strain TOR1, active compounds read low): 0.939
- normalized growth (S. cerevisiae deletion strains, locus YKL009W, strain mrt4, active compounds read low): 1.01
- normalized growth (S. cerevisiae deletion strains, locus YKL068W, active compounds read low): 0.946
- normalized growth (S. cerevisiae deletion strains, locus YKL085W, strain MDH1 (second series), active compounds read low): 0.909 (active)
- normalized growth (S. cerevisiae deletion strains, locus YKL085W, strain MDH1, active compounds read low): 0.909 (active)
- normalized growth (S. cerevisiae deletion strains, locus YKL160W, strain elf1, active compounds read low): 0.78 (active)
- normalized growth (S. cerevisiae deletion strains, locus YKL190W, strain CNB1, active compounds read low): 0.934
- normalized growth (S. cerevisiae deletion strains, locus YKR001C, strain vps1, active compounds read low): 0.496 (active)
- normalized growth (S. cerevisiae deletion strains, locus YKR026C, strain gcn3, active compounds read low): 0.893 (active)
- normalized growth (S. cerevisiae deletion strains, locus YKR091W, strain srl3, active compounds read low): 0.913 (active)
- normalized growth (S. cerevisiae deletion strains, locus YLL001W, strain dnm1, active compounds read low): 0.842 (active)
- normalized growth (S. cerevisiae deletion strains, locus YLL026W, active compounds read low): 0.869 (active)
- normalized growth (S. cerevisiae deletion strains, locus YLL041C, strain sdh2, active compounds read low): 0.888 (active)
- normalized growth (S. cerevisiae deletion strains, locus YLR027C, strain aat2, active compounds read low): 0.827 (active)
- normalized growth (S. cerevisiae deletion strains, locus YLR039C, strain RIC1, active compounds read low): 0.221 (active)
- normalized growth (S. cerevisiae deletion strains, locus YLR058C, strain SHM2, active compounds read low): 0.898
- normalized growth (S. cerevisiae deletion strains, locus YLR102C, strain apc9, active compounds read low): 0.942
- normalized growth (S. cerevisiae deletion strains, locus YLR113W, strain HOG1, active compounds read low): 0.991
- normalized growth (S. cerevisiae deletion strains, locus YLR221C, strain rsa3, active compounds read low): 0.751 (active)
- normalized growth (S. cerevisiae deletion strains, locus YLR258W, strain gsy2, active compounds read low): 0.819 (active)
- normalized growth (S. cerevisiae deletion strains, locus YLR262C, strain YPT6 (second series), active compounds read low): 0.259 (active)
- normalized growth (S. cerevisiae deletion strains, locus YLR262C, strain YPT6, active compounds read low): 0.268 (active)
- normalized growth (S. cerevisiae deletion strains, locus YLR268W, strain sec22, active compounds read low): 0.668 (active)
- normalized growth (S. cerevisiae deletion strains, locus YLR320W, strain mms22, active compounds read low): 0.597 (active)
- normalized growth (S. cerevisiae deletion strains, locus YLR330W, strain CHS5, active compounds read low): 0.848 (active)
- normalized growth (S. cerevisiae deletion strains, locus YLR342W, strain FKS1 (second series), active compounds read low): 0.864
- normalized growth (S. cerevisiae deletion strains, locus YLR342W, strain FKS1, active compounds read low): 0.885 (active)
- normalized growth (S. cerevisiae deletion strains, locus YLR357W, strain rsc2, active compounds read low): 0.662 (active)
- normalized growth (S. cerevisiae deletion strains, locus YLR370C, strain arc18, active compounds read low): 0.899 (active)
- normalized growth (S. cerevisiae deletion strains, locus YLR371W, strain rom2, active compounds read low): 0.646 (active)
- normalized growth (S. cerevisiae deletion strains, locus YLR384C, strain iki3, active compounds read low): 0.87 (active)
- normalized growth (S. cerevisiae deletion strains, locus YLR418C, strain cdc73, active compounds read low): 0.31 (active)
- normalized growth (S. cerevisiae deletion strains, locus YML016C, strain PPZ1, active compounds read low): 0.85 (active)
- normalized growth (S. cerevisiae deletion strains, locus YML032C, strain rad52, active compounds read low): 0.923
- normalized growth (S. cerevisiae deletion strains, locus YML120C, strain ndi1, active compounds read low): 0.818 (active)
- normalized growth (S. cerevisiae deletion strains, locus YML124C, strain tub3, active compounds read low): 0.896 (active)
- normalized growth (S. cerevisiae deletion strains, locus YMR058W, strain fet3, active compounds read low): 0.8 (active)
- normalized growth (S. cerevisiae deletion strains, locus YMR078C, strain ctf18, active compounds read low): 0.915
- normalized growth (S. cerevisiae deletion strains, locus YMR125W, strain sto1, active compounds read low): 0.669 (active)
- normalized growth (S. cerevisiae deletion strains, locus YMR129W, active compounds read low): 0.847 (active)
- normalized growth (S. cerevisiae deletion strains, locus YMR205C, strain PFK2, active compounds read low): 0.653 (active)
- normalized growth (S. cerevisiae deletion strains, locus YMR223W, strain ubp8, active compounds read low): 0.815 (active)
- normalized growth (S. cerevisiae deletion strains, locus YMR231W, strain pep5, active compounds read low): 0.859 (active)
- normalized growth (S. cerevisiae deletion strains, locus YMR307W, strain GAS1, active compounds read low): 0.654
- normalized growth (S. cerevisiae deletion strains, locus YNL067W, strain RPL9B, active compounds read low): 0.896
- normalized growth (S. cerevisiae deletion strains, locus YNL071W, strain lat1, active compounds read low): 0.377 (active)
- normalized growth (S. cerevisiae deletion strains, locus YNL153C, strain GIM3, active compounds read low): 0.868 (active)
- normalized growth (S. cerevisiae deletion strains, locus YNL183C, strain NPR1, active compounds read low): 0.959
- normalized growth (S. cerevisiae deletion strains, locus YNL209W, strain ssb2, active compounds read low): 0.902 (active)
- normalized growth (S. cerevisiae deletion strains, locus YNL233W, strain BNI4, active compounds read low): 0.828 (active)
- normalized growth (S. cerevisiae deletion strains, locus YNL248C, strain rpa49, active compounds read low): 0.617 (active)
- normalized growth (S. cerevisiae deletion strains, locus YNL250W, strain rad50, active compounds read low): 0.949
- normalized growth (S. cerevisiae deletion strains, locus YNL271C, strain bni1, active compounds read low): 0.855 (active)
- normalized growth (S. cerevisiae deletion strains, locus YNL298W, strain CLA4, active compounds read low): 0.943
- normalized growth (S. cerevisiae deletion strains, locus YNL307C, strain MCK1, active compounds read low): 0.737 (active)
- normalized growth (S. cerevisiae deletion strains, locus YNL322C, strain KRE1 (second series), active compounds read low): 0.902 (active)
- normalized growth (S. cerevisiae deletion strains, locus YNR049C, strain mso1, active compounds read low): 0.903 (active)
- normalized growth (S. cerevisiae deletion strains, locus YNR052C, strain pop2, active compounds read low): 0.875 (active)
- normalized growth (S. cerevisiae deletion strains, locus YOL006C, strain TOP1, active compounds read low): 0.598
- normalized growth (S. cerevisiae deletion strains, locus YOL012C, strain htz1): 0.342
- normalized growth (S. cerevisiae deletion strains, locus YOL147C, strain pex11, active compounds read low): 0.921 (active)
- normalized growth (S. cerevisiae deletion strains, locus YOR001W, strain rrp6, active compounds read low): 0.807 (active)
- normalized growth (S. cerevisiae deletion strains, locus YOR061W, strain CKA2, active compounds read low): 0.925
- normalized growth (S. cerevisiae deletion strains, locus YOR069W, strain VPS5, active compounds read low): 0.915 (active)
- normalized growth (S. cerevisiae deletion strains, locus YOR070C, strain gyp1, active compounds read low): 0.856 (active)
- normalized growth (S. cerevisiae deletion strains, locus YOR080W, strain dia2, active compounds read low): 0.908 (active)
- normalized growth (S. cerevisiae deletion strains, locus YOR083W, strain WHI5, active compounds read low): 0.82 (active)
- normalized growth (S. cerevisiae deletion strains, locus YOR106W, strain vam3, active compounds read low): 0.752 (active)
- normalized growth (S. cerevisiae deletion strains, locus YOR136W, strain idh2, active compounds read low): 0.942
- normalized growth (S. cerevisiae deletion strains, locus YOR144C, strain elg1, active compounds read low): 0.927 (active)
- normalized growth (S. cerevisiae deletion strains, locus YOR184W, strain ser1, active compounds read low): 0.577 (active)
- normalized growth (S. cerevisiae deletion strains, locus YOR231W, strain MKK1, active compounds read low): 1.01
- normalized growth (S. cerevisiae deletion strains, locus YOR265W, strain rbl2, active compounds read low): 0.883 (active)
- normalized growth (S. cerevisiae deletion strains, locus YOR270C, strain vph1, active compounds read low): 0.583 (active)
- normalized growth (S. cerevisiae deletion strains, locus YOR290C, strain snf2, active compounds read low): 0.785 (active)
- normalized growth (S. cerevisiae deletion strains, locus YOR316C, strain cot1, active compounds read low): 0.939
- normalized growth (S. cerevisiae deletion strains, locus YPL051W, strain arl3, active compounds read low): 0.73 (active)
- normalized growth (S. cerevisiae deletion strains, locus YPL055C, strain LGE1, active compounds read low): 0.722 (active)
- normalized growth (S. cerevisiae deletion strains, locus YPL078C, strain atp4, active compounds read low): 0.791 (active)
- normalized growth (S. cerevisiae deletion strains, locus YPL106C, strain sse1, active compounds read low): 0.521 (active)
- normalized growth (S. cerevisiae deletion strains, locus YPL240C, strain hsp82, active compounds read low): 0.825 (active)
- normalized growth (S. cerevisiae deletion strains, locus YPL256C, strain CLN2, active compounds read low): 0.949
- normalized growth (S. cerevisiae deletion strains, locus YPR119W, strain clb2, active compounds read low): 0.907 (active)
- normalized growth (S. cerevisiae deletion strains, locus YPR141C, strain kar3, active compounds read low): 0.926
- normalized growth (S. cerevisiae deletion strains, locus YPR163C, strain tif3, active compounds read low): 0.749 (active)
- normalized growth (S. cerevisiae deletion strains, locus YPR167C, strain met16, active compounds read low): 0.899 (active)
- normalized growth (S. cerevisiae deletion strains, strain wtn01, active compounds read low): 0.909
- normalized growth (S. cerevisiae strains, strain wild type, active compounds read low): 0.882 (active)
